# Compounds with a hit are over-represented: about 19% of the library has one in this group of screens.
# RORgamma inh – qHTS for inhibitors of ROR gamma transcriptional activity. Drosophila S2 Gal4-RORgamma UAS-luciferase reporter, 20 h. 310,000 tested, 5.4% active. Potency, µM (highest dose often 53.6 µM), for the others: at the top dose activity change, negative = inhibition, most hits filed as inhibitors. Nuclear receptor ROR-gamma (Mus musculus), P51450; further: nearly all actives have a fitted effect of over 60% in size
# Target sequence (P51450 whole entry, looked up, the tested form may be a part): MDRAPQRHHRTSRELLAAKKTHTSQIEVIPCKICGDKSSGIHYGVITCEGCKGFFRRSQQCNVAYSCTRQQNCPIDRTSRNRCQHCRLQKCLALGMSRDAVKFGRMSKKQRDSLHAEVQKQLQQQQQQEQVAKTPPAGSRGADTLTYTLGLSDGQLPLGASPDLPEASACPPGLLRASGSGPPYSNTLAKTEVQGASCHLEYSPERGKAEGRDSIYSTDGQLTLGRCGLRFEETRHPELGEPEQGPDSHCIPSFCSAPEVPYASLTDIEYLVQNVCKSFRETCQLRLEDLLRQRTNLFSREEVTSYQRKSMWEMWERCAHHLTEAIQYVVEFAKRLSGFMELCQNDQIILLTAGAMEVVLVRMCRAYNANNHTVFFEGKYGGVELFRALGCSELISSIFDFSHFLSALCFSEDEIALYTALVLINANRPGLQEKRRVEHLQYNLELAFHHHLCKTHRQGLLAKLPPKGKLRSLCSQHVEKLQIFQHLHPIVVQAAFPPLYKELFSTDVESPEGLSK
#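 In this cell-based reporter format, copper sulfate (700 uM final) drives Gal4–ROR gamma fusion expression from a metallothionein promoter in Drosophila Schneider cells; compounds preincubated 1 hr, reporter read after 20 hr at ambient temperature.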
# Gal4-VP16 FLuc – VP16 counterscreen qHTS for inhibitors of ROR gamma transcriptional activity. Potency, µM (series often up to 53.6 µM), for the others: at the highest dose activity, negative = inhibition, hits mostly inhibitors. AID 2546, 2010. 310,000 tested, 3.5% active. Drosophila S2 Gal4-VP16 UAS-luciferase, luminescence, 20 h;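 further: Gal4-VP16 expression switched on by copper sulfate through the metallothionein promoter; nearly all actives have a fitted effect of over 50% in size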
# TDP1 cell noCPT – qHTS for Inhibitors of human tyrosyl-DNA phosphodiesterase 1 (TDP1): qHTS in cells in absence of CPT. Potency, µM (top dose mostly 46.2 µM), without a hit: at the highest dose activity change, negative = growth inhibition, hits mostly inhibitors. DT40 Tdp1-/- hTDP1 cells, no CPT, ATP luminescence, 48 h. 420,000 tested, 15% active; further: nearly all actives have a fitted effect of over 55% in size
#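 Seeded 400 DT40-hTDP1 cells/well (vehicle DMSO, no 20 nM CPT); pinned compounds; ≥48 hr at 37 °C; CellTiter-Glo luminescence as viability measure.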
# TDP1 inh – qHTS Assay for Inhibitors of Tyrosyl-DNA Phosphodiesterase (TDP1); Tyrosyl-DNA phosphodiesterase 1 (Homo sapiens), Q9NUW8; recombinant TDP1, AlphaScreen DNA substrate cleavage; Potency, µM (titrated, usually from 130 µM), for inactives: at the highest dose activity change, negative = inhibition, hits mostly inhibitors; 350,000 tested, 0.28% active; AID 485290, 2010; further: nearly all actives have a fitted effect of over 40% in size
#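 Here, a 5' biotin and 3' phosphotyrosine-FITC DNA oligonucleotide reports Tdp1 activity: intact substrate bridges AlphaScreen beads, while cleavage leaves a 3' phosphate and drops signal. All incubations at room temperature.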
# TDP1 cell CPT – qHTS for Inhibitors of human tyrosyl-DNA phosphodiesterase 1 (TDP1): qHTS in cells in presence of CPT; chicken DT40 Tdp1-/-;hTDP1 cells + 20 nM CPT, ATP luminescence, 48 h; Potency, µM (top dose mostly 46.2 µM), for the others: at the top dose activity change, negative = growth inhibition, most hits filed as inhibitors; 420,000 tested, 12% active; further: nearly all actives have a fitted effect of over 55% in size
#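 Chicken DT40 Tdp1-/- cells stably complemented with human TDP1 were seeded at 400 cells/well in medium containing 20 nM camptothecin, exposed to pin-transferred compounds, and grown at 37 °C for at least 48 hr. Viability was read as ATP luminescence.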
# * marks the source's active call; other numbers are inactive results; ? = inconclusive; / = no result given; [ ] = remark or other dose. The call rests on the fitted dose curve; in most records, active means well fitted curve in the direction sought with a large enough effect; inconclusive means small, poorly fitted or top-dose-only effect, or another doubt; inactive means no such curve, though single readings can be large; an effect the other way counts as inactive or inconclusive. On the % scale 0 is the no-effect control and ±100 the full control effect; potency means the concentration at half of the fitted maximal effect.
SMILES,RORgamma inh,Gal4-VP16 FLuc,TDP1 cell noCPT,TDP1 inh,TDP1 cell CPT
Fc1ccc(N/N=C(/c2ccccc2)c2ccccn2)cc1,?,?,2%,3%,2%
C=CCNC(=O)c1ccc(OC)cc1,-14%,-4%,-16%,6%,-20%
COc1ccc2[nH]c(C)c(CCNc3ccc(C(F)(F)F)cc3[N+](=O)[O-])c2c1,42%,-11%,29µM*,-12%,?
Clc1ccc(-n2ncc3c(NCC4CCCO4)ncnc32)cc1 (stereo not given),-31%,-30%,16µM*,0%,16µM*
Cc1ccccc1Nc1c(-c2ccc(N3CCOCC3)cc2)nc2ccc(Br)cn12,/,/,15µM*,4%[12.3 µM],12µM*
Cc1c(Cl)cccc1NC(=S)N1CCc2ccccc2C1,10µM*,?,4%,-5%,-20%
c1ccc(OCc2nn3c(Cn4nnc5ccccc54)nnc3s2)cc1,24%,11%,21µM*,-5%,16µM*
COc1ccc(Cn2nc(C)n(N(C)c3ncc(C(F)(F)F)cc3Cl)c2=O)cc1,28%,17%,9.2µM*,3%,16µM*
Cc1ccc(C(=O)c2cn(Cc3cccc(F)c3)c3nc(C)ccc3c2=O)cc1,/,/,21µM*,4%,?
CS(=O)(=O)N1N=C(c2ccc(Br)cc2)CC1c1ccc2c(c1)OCO2 (stereo not given),?,?,?,1%,?
CCCc1nn(-c2cc(Cl)ccc2OC)c2c1C(=O)CCC2,7%,-5%,?,4%,?
CC(C)Oc1cccc(C2CC(=O)Nc3cc4c(cc32)OCO4)c1 (stereo not given),/,/,2.6µM*,5%,2.6µM*
CCn1cc(C(=O)NCCc2ccccc2C)c(=O)c2ccc(C)nc21,23%,-2%,?,/,-21%
COCC(=O)N/N=C/c1c(C)[nH]n(-c2ccccc2)c1=O,0.63µM*,?,16µM*,3%,18µM*
CCCc1c(C(=O)N2CCN(c3ccccc3OC)CC2)cnn1-c1ccccc1,34%,11%,18µM*,3%,?
O=c1c2cnn(-c3ccccc3)c2nc(-c2ccco2)n1-c1ccccc1,?,-15%,21µM*,-2%,?
CSc1nc2c(c(=O)[nH]1)C(c1ccc(F)cc1)CC(=O)N2 (stereo not given),-9%,-5%,6%,-2%,-2%
CCCCc1c(-c2ccccc2OC)ncn1CCc1cccc(F)c1,/,/,21µM*,/,16µM*
COC(=O)c1ccc(COC(=O)C2CC(O)CN2S(=O)(=O)c2ccc([N+](=O)[O-])cc2)cc1 (stereo not given),/,/,?,2%,?
Clc1ccc(N/N=C/c2cccnc2)cc1,?,?,16µM*,8%,18µM*
O=C(Nc1ccccc1)O[C@@H]1C[C@H]2CCC(=O)N3CC[C@@H](C1)[C@@H]23,19%,-4%,11µM*,/,?
CN1C(=O)C(CC(=O)Nc2ccc(F)cc2)N(NC(=O)c2cccc(F)c2)C1=S (stereo not given),-5%,8%,-18%,4%,12%
CC(C)c1cc(CN2CCN(C3CCCC3)C(CCO)C2)[nH]n1 (stereo not given),34%,-8%,-13%,5%,-7%
Fc1cccc(NCc2ccccc2-c2nnc(-c3ccccc3Cl)o2)c1,/,/,?,-2%,?
COc1ccccc1OCCCCN1CCN(c2ccccc2OC)CC1,12%,-8%,?,/,?
SMILES,RORgamma inh,Gal4-VP16 FLuc,TDP1 cell noCPT,TDP1 inh,TDP1 cell CPT
O=C(Nc1ccc(N2CCN(C(=O)c3ccco3)CC2)cc1)c1ccccc1F,27%,6%,?,6%,?
Cc1ccccc1C(=O)Nc1ccnn1C1CCN(C(C)Cc2ccccc2F)CC1 (stereo not given),0%,3%,-54%,2%,23µM*
O=C(NNC(=O)c1cc(Br)ccc1Cl)c1csc(N2CCOCC2)n1,?,-26%,2%,4%,-1%
c1nc(NC2CCNCC2)c2cc(-c3ccc4c(c3)OCO4)ccc2n1,-4%,-16%,15µM*,3%,?
COc1ccc(C(O)(C(C)C)C(CN2CCOCC2)c2ccccc2)cc1 (stereo not given),5%,-4%,?,/,?
O=C(Nc1c(C(=O)N2CCN(c3ccccc3)CC2)oc2ccccc12)c1ccco1,/,/,?,4%,?
Cc1ccc(CNS(=O)(=O)c2cn(C)cn2)cc1,3%,-1%,-3%,3%,-23%
Cc1ccccc1Sc1ncnc2onc(C)c12,7.1µM*,?,23µM*,-5%,23µM*
COc1ccccc1CCC(=O)Nc1nc2ccccc2[nH]1,?,?,4.1µM*,3%,5.8µM*
CCOc1ccc(-c2cc(NC(=O)c3ccc(C)cc3)c(C(=O)OC)s2)cc1,/,/,-18%,-3%,-13%
COc1cc(/C=C/C(=O)OCC(=O)NCC2CCCCC2)ccc1O,/,/,?,1%,-12%
Cc1ccc(NC(=S)Nc2cccc(S(=O)(=O)Nc3c(C)n(C)n(-c4ccccc4)c3=O)c2)cc1,11µM*,4%,1%,2%,9%
S=C(NCCc1ccccc1)Nc1ccc(Nc2ccccc2)cc1,5µM*,13µM*,?,8%,16µM*
CCN(CC)c1ccc(C=Nc2ccc(N(C)C)cc2)c(O)c1,-25%,5%,16µM*,12%,?
Cc1cc(C)c(/C=C(\C#N)C(N)=S)c(C)c1,?,-19%,-26%,3%,-25%
Cc1cccc(NC(=O)C2CCCN(C(=O)NC3CCCCC3)C2)c1C (stereo not given),13%,0%,6%,2%,-14%
COc1ccc(C(=O)Nc2cccc([N+](=O)[O-])c2)cc1Br,/,/,-24%,/,0%
Cc1nc(C)n(C(C)CNC(=O)c2cccc(Br)c2)n1 (stereo not given),-17%,6%,3%,/,-2%
CCCCn1c(=N)n(CCOc2ccc(C)cc2)c2ccccc21,30%,-6%,5.8µM*,1%,4.6µM*
O=c1oc2cc(Br)ccc2n1CSC1=NCCS1,-32%,-1%,18µM*,-10%,21µM*
c1csc(CSc2nc3ccccc3s2)c1,?,-5%,-7%,-10%,-4%
COc1ccc(OCc2cccc(C(=O)Nc3cc(C)on3)c2)cc1,63%,?,-20%,3%,-25%
OC[C@@H]1[C@@H](c2ccccc2)C(c2ccccc2)=NN1c1ccccc1,-26%,-15%,16µM*,-15%[56.1 µM],?
CNC(=O)NC(=S)NC(=O)c1cccc(Cl)c1,14µM*,9%[10 µM],-8%,-3%,-13%
c1ccc(CCc2nnc3n2CCN(Cc2ccc4ccccc4n2)CC3)cc1,/,/,-30%,/,?
Cc1ccc(C)c(CS(=O)(=O)c2cn(CC(=O)N(C(C)C)C(C)C)c3ccccc23)c1,/,/,12µM*,0%,15µM*
COc1cc(OC)c(NC(=O)CCn2cnc3onc(-c4ccc(F)cc4)c3c2=O)cc1Cl,/,/,2.1µM*,-1%,12µM*

# Screening data as filed in PubChem BioAssay.
